Among the data in PubChem BioAssay (NCATS) are Potency and Z-AUC values, retold here.

The nature of test [1]: Primary qHTS for inhibitors of nuclear receptor binding SET domain protein 2 (NSD2) in an isogenic RCH-ACV NSD2 p.E1099K mutant (9B) (AID 1645876). Further: nearly all actives have a fitted effect of over 70% in size. Further: potency means the concentration at half of the fitted maximal effect. On the technique in general: qHTS replaces the single test concentration by a dilution series.
Test [2] can be described thus: Primary qHTS for inhibitors of nuclear receptor binding SET domain protein 2 (NSD2) in an RCH-ACV wild type WT cells (2C) (AID 1645877). Further: nearly all actives have a fitted effect of over 70% in size. Further: potency means the concentration at half of the fitted maximal effect.
The target of test [3] is Glutathione peroxidase 1 (Homo sapiens) (UniProt P07203). The test can be described thus: Primary qHTS Assay for Inhibitors of Recombinant Selenoprotein Glutathione Peroxidase 1 (GPX1) (AID 1845191). Further: nearly all actives have a fitted effect of over 65% in size. The procedure, abridged: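 GR-coupled readout: NADPH consumption tracked by fluorescence, ex 340/em 450 nm, at t=0 and after 15 min at RT. Final mix 10 nM GPX1, 1 mM GSH, 0.5 mM CHP, 0.5 mM NADPH, 100 nM GR, 0.01% BSA, following 30 min enzyme–compound preincubation.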

The target of test [4] is Phospholipid hydroperoxide glutathione peroxidase GPX4 (Homo sapiens) (UniProt P36969). Briefly: Primary qHTS Assay for Inhibitors of Recombinant Selenoprotein Glutathione Peroxidase 4 (GPX4) (AID 1845192). Further: nearly all actives have a fitted effect of over 65% in size. The conditions noted are these: outcome: dose series up to 50 µM unless noted. The procedure, abridged: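 Steps: GPX4 plus compound, 30 min RT; add GR/GSH/NADPH master mix; start with cumene hydroperoxide; read 340/450 nm fluorescence at 0 and 15 min. Finals were 200 nM GPX4, 1 mM GSH, 0.5 mM CHP, 0.5 mM NADPH, 100 nM GR.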

Test [5] can be described thus: qHTS drug screen for cell cycle checkpoint inhibitors in PARPi-resistant BRCA-mutant ovarian cancer cell lines. (AID 1963452; calls by dose curve). As to conditions: PEO1/OlaR viability, CellTiter-Glo luminescence, 96 h, stronger effect = lower value. The procedure, abridged: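 PEO1, PEO4 and PEO1/OlaR ovarian cancer cells, 600 per well, exposed 96 h at 37C to a dilution series. Viability read by CellTiter-Glo luminescence, normalized to DMSO and empty wells; activity summarized as Z-AUC.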

Test [6] can be described thus: NCATS anti-infectives library activity on HEK293 viability as a counter-qHTS vs the C. elegans viability qHTS (AID 1745854). Further: on the % scale 0 is the no-effect control and ±100 the full control effect. An outline of the steps: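 Cytotoxicity counter-screen to a worm viability qHTS: CellTiter-Glo luminescence read 10 min after reagent addition. Compounds (final up to 41.7 uM, a 1:5 dilution series) incubated 24 hr at 37C with 1,500 HEK293 cells per well; digitonin control.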

The mark [7] stands for this setting: measured here: PEO1 parental Z-AUC.

Results filed as inconclusive are left out. Active and inactive are the calls of the source. Unless noted, the call rests on the fitted dose curve; in most records, active means well fitted curve in the direction sought with a large enough effect; inconclusive means small, poorly fitted or top-dose-only effect, or another doubt; inactive means no such curve, though single readings can be large; an effect the other way counts as inactive or inconclusive.

Glutathione peroxidase 1 (Homo sapiens), sequence (P07203 whole entry, looked up): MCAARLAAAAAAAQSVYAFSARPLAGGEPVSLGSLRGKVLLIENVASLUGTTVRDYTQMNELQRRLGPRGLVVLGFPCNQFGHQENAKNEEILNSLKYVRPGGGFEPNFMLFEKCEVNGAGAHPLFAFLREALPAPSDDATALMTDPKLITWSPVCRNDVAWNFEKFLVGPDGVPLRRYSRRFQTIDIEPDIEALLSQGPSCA
Phospholipid hydroperoxide glutathione peroxidase GPX4 (Homo sapiens), sequence (P36969 whole entry, looked up): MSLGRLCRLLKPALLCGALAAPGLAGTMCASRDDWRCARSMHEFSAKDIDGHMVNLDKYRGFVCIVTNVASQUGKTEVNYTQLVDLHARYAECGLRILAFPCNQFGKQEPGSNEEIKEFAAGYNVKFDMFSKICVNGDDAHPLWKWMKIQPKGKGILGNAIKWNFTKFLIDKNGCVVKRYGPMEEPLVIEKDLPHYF

In the case of `CCN(C(=O)c1ccccc1OC)c1cc2c(cc1N1CCNC[C@H]1C)n(C)c(=O)n2C`, the Potency entry in test [1], in test [2], in test [3] and in test [4] was “inactive” in each case. Also, the Z-AUC in test [5] is -0.888 (inactive); in test [5] (setting [7]), -0.889; in test [5] (measured here: PEO4 Z-AUC), -0.903.

Take `CCCc1cc(C(=O)N[C@H](Cc2ccc(-c3cccc(OC(F)(F)F)c3)nc2)C(=O)N[C@@H]2CCNC2)sc1C`: the Potency was 6.61 µM (active) in test [1] and 5.9 µM (active) in test [2]. Moreover, in test [3], the Potency result was “inactive”. For the same compound, the Z-AUC in test [5] is -0.805 (inactive); in test [5] (setting [7]), -0.801; in test [5] (measured here: PEO4 Z-AUC), -0.851.

For `COc1cc(=C2C=c3ccccc3=N2)[nH]/c1=C/c1[nH]c(C)cc1C`, the Potency entry in test [1], in test [2] and in test [3] was “inactive” in each case. For the same compound, the Z-AUC in test [5] is 0.716 (inactive); in test [5] (setting [7]), 0.368; in test [5] (measured here: PEO4 Z-AUC) it was 1.02.

As to `CN(C(=O)CNC(=O)/C=C/c1cccc(Cl)c1)C1CCS(=O)(=O)CC1`, the Potency result in test [3] and in test [4] was “inactive” each time. Moreover, the Z-AUC was -0.555 (inactive) in test [5], -0.958 in test [5] (setting [7]) and -0.957 in test [5] (measured here: PEO4 Z-AUC).

In the case of `COc1ccc(S(=O)(=O)NCc2ccc(C(=O)NCCc3ccc(Cl)cn3)cc2)cc1`, the Potency result in test [3] and in test [4] was “inactive” each time. The figures for the Z-AUC in test [5], in test [5] (setting [7]) and in test [5] (measured here: PEO4 Z-AUC) were -2 (inactive), -0.947 and -0.745, respectively.

For the compound `Cc1ccc(-c2ccc(C)cn2)nc1`, the Potency result in test [1], in test [2], in test [6], in test [3] and in test [4] was “inactive” in each case. Besides, the results for the Z-AUC in test [5], in test [5] (setting [7]) and in test [5] (measured here: PEO4 Z-AUC) were 1.52 (inactive), 0.85 and 1.74, respectively.
